# Compound activity deposited in PubChem BioAssay by National Center for Advancing Translational Sciences (NCATS).
# PI4K2A block: PI4K2A (human) kinase inhibition | purified PI4K2A, ADP-Glo luminescence, 1 h; stronger effect = lower value | activity change, negative = inhibition, % at 76.9 µM | actives 0.13% (n = 420,000); in the data active means activity change below about -50%; inconclusive means mostly about -30% to -49%;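 further: -100% = wells without enzyme as full effect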
# Target sequence (Q9BTU6 whole entry, looked up): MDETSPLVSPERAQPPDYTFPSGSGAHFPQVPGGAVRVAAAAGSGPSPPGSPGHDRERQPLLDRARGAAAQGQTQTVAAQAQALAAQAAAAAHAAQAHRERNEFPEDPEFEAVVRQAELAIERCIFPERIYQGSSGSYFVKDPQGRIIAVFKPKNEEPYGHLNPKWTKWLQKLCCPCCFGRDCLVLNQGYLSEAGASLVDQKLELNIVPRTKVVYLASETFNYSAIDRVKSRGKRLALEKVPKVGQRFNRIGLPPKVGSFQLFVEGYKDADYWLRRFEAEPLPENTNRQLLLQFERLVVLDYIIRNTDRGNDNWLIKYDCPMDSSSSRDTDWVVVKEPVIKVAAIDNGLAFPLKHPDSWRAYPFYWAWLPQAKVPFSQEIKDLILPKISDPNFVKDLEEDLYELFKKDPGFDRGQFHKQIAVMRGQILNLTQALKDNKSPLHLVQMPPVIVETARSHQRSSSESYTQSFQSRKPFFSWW
#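 PI4K2A activity was measured by ADP-Glo luminescence: enzyme (4 ug/mL stock) and phosphatidylinositol (1.2 mM stock) in Tris pH 7.5/MgCl2/EGTA/Triton X-100 buffer were reacted with ATP (300 microM stock) for one hour at ambient temperature.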
# KB-3-1 cytotox: kills parental KB-3-1 adenocarcinoma cells | KB-3-1 viability, CellTiter-Glo ATP luminescence, 72 h | Potency, µM (titrated, usually from 46.1 µM), hits mostly cytotoxic | actives 1.4% (n = 400,000) | AID 1347075; further: potency means the concentration at half of the fitted maximal effect; nearly all actives have a fitted effect of over 60% in size
#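 72 h, 37 °C compound treatment of KB-3-1 parental cells; CellTiter-Glo added, 10 min, luminescence read. Data corrected against DMSO-only plates and normalized before curve fitting.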
# A549 viability: kills or reduces viability of A549 cells in Nrf2 counter-screen. actives 0.16% (n = 390,000). Potency, µM (series often up to 46 µM), for the others: top-dose activity change, negative = cytotoxicity, most hits filed as inhibitors. A549 ARE-Fluc cells, CellTiter-Fluor viability, 18-24 h; further: potency means the concentration at half of the fitted maximal effect
#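 A549 ARE-Fluc cells in 5% FBS OPTI-MEM, 5000 cells/well, rested 2 h then exposed to compounds in concentration-response for 18-24 h at 37 °C. Viability by CellTiter-Fluor fluorescence (Ex 405/Em 525) after 30 min; luciferase luminescence (BugLite, 15 min, RT) read afterwards.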
# Nrf2 block: inhibitors of Nrf2 signaling. A549 ARE-Fluc reporter, luciferase luminescence, 18-24 h. Potency, µM (series often up to 46 µM), for inactives: at the top dose activity change, negative = inhibition, actives largely listed as inhibitors. actives 2.1% (n = 360,000); further: potency means the concentration at half of the fitted maximal effect; nearly all actives have a fitted effect of over 60% in size
#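 Nrf2 activity is the BugLite luminescence, read 15 min after reagent at room temperature, following CellTiter-Fluor cytotoxicity readout (30 min, 37C). Compound titrations were applied for 18-24 h to 5000 A549 ARE_Fluc cells/well in 5% FBS OPTI-MEM.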
# KB-V1 cytotox: kills drug-selected multidrug resistant KB-V1 cells; KB-V1 MDR cells viability, CellTiter-Glo, 72 h; Potency, µM (doses to about 46.1 µM), actives largely listed as cytotoxic; actives 3.4% (n = 400,000); further: potency means the concentration at half of the fitted maximal effect; nearly all actives have a fitted effect of over 60% in size
#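 Cells of the MDR subline KB-V1 are plated, dosed with compound at multiple concentrations, and incubated 72 h at 37 degrees C; CellTiter-Glo is then added and luminescence read after 10 min.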
# Giardia kill: kills Giardia lamblia. actives 0.15% (n = 340,000). Giardia lamblia trophozoite viability. activity change, % at 7.66 µM, hits read low; in the data active means activity change below about -80%; inconclusive means between about -30% and that limit;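 further: parasites exposed to compound for two days anaerobically before the ATP read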
#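 Viability, read as ATP luminescence: trophozoites at 100 cells/well, compound added, 48 hrs anaerobic at 37 deg C, then 15-30 min room-temperature development before reading.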
# Starred values were filed as active, the others as inactive; i = inactive; ? = inconclusive; . = no result shown. Only some compounds are listed: those with a hit (about 5.7% of all), similar ones and a draw of the others. Unless noted, the call rests on the fitted dose curve; in most records, active means well fitted curve in the direction sought with a large enough effect; inconclusive means small, poorly fitted or top-dose-only effect, or another doubt; inactive means no such curve, though single readings can be large; an effect the other way counts as inactive or inconclusive. Unless noted, on the % scale 0 is the no-effect control and ±100 the full control effect.
SMILES,PI4K2A block,KB-3-1 cytotox,A549 viability,Nrf2 block,KB-V1 cytotox,Giardia kill
Nc1nc(SCc2ccc(Cl)cc2Cl)nc2nc3c(cc12)CCCC3,8,?,-16%,23µM*,?,-3
C#CCCC(=O)Nc1sc2c(c1-c1nc3ccccc3s1)CCN(C(C)C)C2,-5,.,.,.,.,.
CC(=O)NC(c1cccs1)c1cc(F)c2cccnc2c1O (stereo not given),0,10µM*,-7%,?,i,9
CCOc1ccccc1NC(=O)NCCn1c(=O)oc2ccc(C)cc21,5,i,3%,3%,i,.
CCCC[C@@H]1C(=O)N2N=Cc3cscc3[C@H]2N2N=Cc3cscc3[C@@H]12,-4,.,.,.,.,.
CC(C)CN1C(=O)C[C@]2(C(=O)N(C)c3ccc(NS(=O)(=O)C4CCCCC4)cc32)C1c1ccccc1 (stereo not given in full),-1,.,.,.,.,.
COc1cc(OC)c(OC)cc1/C=C1\CCC/C(=C\c2cc(OC)c(OC)cc2OC)C1=O,-5,?,?,?,?,0
O=C(CCc1ccccc1)N[C@H]1[C@@H](OC(=O)C2CC2)CCC[C@@]12C(=O)N(Cc1ccccc1)c1ccccc12,1,.,.,.,.,.
COc1cc(SC)ccc1C(=O)NCCc1ccccc1,-1,?,-3%,?,i,10
Cc1cccc(NC(=O)c2ccc(S(=O)(=O)NCc3cccnc3)cc2)c1,-6,?,-18%,12µM*,21µM*,-5
CCn1c2ccccc2c2cc(CN3CCN(S(C)(=O)=O)CC3)ccc21,4,i,-13%,?,3.3µM*,14
CC(C)(C)C(=O)Nc1cc2nn(-c3ccccc3)nc2cc1Cl,-26,i,5%,?,i,-93*
Cc1ccc2nc(SC(Cc3cc(Cl)ccc3Cl)C(=O)O)[nH]c2c1 (stereo not given),1,.,5%,.,.,.
CCOC(=O)c1c(-c2ccc(F)cc2)csc1NC(=O)CCN1CCOCC1,8,i,-3%,-8%,15µM*,8
O=C(CCc1ccccn1)NC1CCCc2c1cnn2-c1ccc(F)cc1F (stereo not given),-1,?,-13%,-3%,21µM*,-3
c1ccc2cnccc2c1,.,i,.,.,i,.
O=C(Nc1ccc2oc(-c3cccnc3)nc2c1)c1ccc(-c2ccc(OC(F)(F)F)cc2)o1,1,i,1%,-13%,i,.
Cc1ccc(Nc2ccc(N3CCN(C(=O)c4cccc([N+](=O)[O-])c4)CC3)nn2)cc1,2,.,-9%,.,.,.
Cc1ccc(S(=O)(=O)NCCC(=O)Nc2ccc(Cl)c(Cl)c2)cc1,-1,?,-5%,-6%,15µM*,9
Cc1ccc(Cn2c(CN(C)Cc3ccccc3)nc3c2c(=O)n(C)c(=O)n3C)cc1,-4,i,.,-12%,i,-6
CC(=O)c1c(C(C)=O)c(C)n(Cc2ccc3c(c2)OCO3)c1C,-1,13µM*,-18%,?,2.6µM*,-1
O=C1c2ccccc2C(=Cc2cccnc2)c2ccccc21,-6,i,.,.,i,.
COc1cc2c(cc1OC)CN(C(=O)CCC(=O)c1ccc(F)cc1)CC2,1,16µM*,4%,6%,?,8
CSCCC(NS(=O)(=O)c1ccc2c(c1)OCCO2)C(=O)N(C)Cc1ccc(C)cc1 (stereo not given),0,i,-11%,?,?,11
Cc1cccc(C)c1NC(=O)CSc1nc(COc2ccccc2)nc2ccccc12,-1,i,?,3%,i,16
SMILES,PI4K2A block,KB-3-1 cytotox,A549 viability,Nrf2 block,KB-V1 cytotox,Giardia kill
O=C(NCc1cccs1)C1CCN(S(=O)(=O)c2ccc([N+](=O)[O-])cc2)CC1,0,.,.,.,.,.
COc1cc(NS(=O)(=O)c2ccc(OC)c(C)c2C)c(OC)cc1Cl,6,3.3µM*,-13%,21µM*,i,-8
COc1ccc2cc3c(N)nn(C(=O)Cc4c[nH]c5ccccc45)c3nc2c1,-1,?,-2%,16µM*,i,19
COc1ccsc1C(=O)Nc1ccc(F)cc1F,0,i,1%,?,i,-5
CCOC(=O)c1c(CN2CCOCC2)n(-c2ccccc2)c2cc(Br)c(OC)cc12,4,?,-25%,?,18µM*,2
O=[N+]([O-])c1cccnc1N/N=C/c1ccccc1O,-6,1.8µM*,-7%,-1%,?,-29
CC1CCc2c(C(=O)NCC3CCCO3)csc2C1 (stereo not given),-3,i,-5%,13%,i,-10
CC1CCC2(CC1)CCN(CCCOC(=O)Nc1cccc(C(F)(F)F)c1)C2=O (stereo not given),0,.,.,.,.,.
O=C(Nc1cccn(Cc2ccccc2)c1=O)NC1CCCCC1,0,i,0%,-4%,4.1µM*,6
Cc1cc(=O)c2cc(Br)ccc2[nH]1,1,i,?,?,16µM*,-10
O=C1CCCC2=C1C1(CCCC1)N=C(Nc1nc3cc4ccccc4cc3o1)N2,.,i,-2%,-2%,i,.
Oc1ccc2ccccc2c1/C=C/c1ccc2c(Br)cc(Br)c(O)c2n1,-5,?,-17%,-35%,4.1µM*,-20
CCN(CC)C(=O)CC[C@H]1CC[C@]2(CCCN(C(=O)C(C)(C)C)C2)O1,-1,.,.,.,.,.
COC(=O)[C@@]1(Cc2ccccc2)[C@@H]2C(=CC(=O)[C@H]2CC(=O)C(=O)N(C)C)CN1C(=O)c1ccccc1,-8,21µM*,?,?,i,-7
COc1ccc(C(C(=O)N(C)C2CCCC2)N(Cc2ccc(F)cc2)C(=O)c2ccc3ccccc3c2)cc1OC (stereo not given),3,.,.,.,.,.
CCc1ccc(/C=C2\SC(=S)N(CCCC(=O)Nc3cc(C)on3)C2=O)cc1,2,i,.,.,i,.
COc1ccccc1Nc1ccc(NC(=O)c2cccc([N+](=O)[O-])c2C)cc1,0,18µM*,-22%,10µM*,?,-9
O=C1Nc2ccccc2Nc2ccc([N+](=O)[O-])cc21,-3,i,-14%,10µM*,i,4
